SNCA expr inhib: reduces expression of the alpha-synuclein gene | HEK-293 SNCA-luciferase knock-in, luminescence, 24 h | AID 1671194 | Potency, µM (series often up to 57.2 µM), inactives show top-dose activity change, negative = inhibition, hits mostly inhibitors | hit rate 0.17% among 140,000;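 note: potency is the fitted concentration of half-maximal effect; plate controls were DMSO cells for no effect and cell-free wells for full effect; nearly all actives have a fitted effect of over 45% in size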
SNCA viab count: reduces viability of HEK-293 SNCA reporter cells; HEK-293-SNCA-luc viability, GF-AFC fluorescence, 24 h; Potency, µM (top dose mostly 57.1 µM), without a hit: top-dose activity change, negative = cytotoxicity, most hits filed as cytotoxic; hit rate 0.12% among 150,000; AID 1671193;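 note: potency is the fitted concentration of half-maximal effect; 0% = DMSO-treated cells and -100% = medium-only wells without cells; nearly all actives have a fitted effect of over 30% in size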
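Cytotoxicity counterscreen: after 24 h compound treatment of genome-edited SNCA-luciferase HEK-293 cells, live-cell protease substrate GF-AFC read by fluorescence after 30 min; activity scaled between DMSO (0%) and medium-only (-100%), curves Hill-fitted.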
IP6K1 inh: blocks human inositol hexakisphosphate kinase 1. Q92551. IP6K1 kinase, ADP-Glo luminescence, 2 h; active compounds read low. activity change, % (series mostly up to about 58 µM). hit rate 0.81% among 140,000; in the data active = activity change below about -25%; note: % is set by controls: 0 for no effect and ±100 for the full control effect
Target sequence (Q92551 whole entry, looked up): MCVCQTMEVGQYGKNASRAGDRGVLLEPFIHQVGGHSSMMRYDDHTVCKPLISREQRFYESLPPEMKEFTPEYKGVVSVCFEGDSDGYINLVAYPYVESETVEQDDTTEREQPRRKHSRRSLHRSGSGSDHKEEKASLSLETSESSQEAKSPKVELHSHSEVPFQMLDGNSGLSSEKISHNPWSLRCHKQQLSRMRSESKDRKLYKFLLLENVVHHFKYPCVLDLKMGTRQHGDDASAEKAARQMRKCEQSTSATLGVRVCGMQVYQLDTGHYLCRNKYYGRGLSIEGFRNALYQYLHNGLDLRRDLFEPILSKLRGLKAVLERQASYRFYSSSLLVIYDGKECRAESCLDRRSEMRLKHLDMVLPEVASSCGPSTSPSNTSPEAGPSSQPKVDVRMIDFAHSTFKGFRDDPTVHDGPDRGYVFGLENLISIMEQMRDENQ
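ADP-Glo luminescence measures ADP made by human IP6K1 during a 2 h RT reaction with ATP/IP6 (mix at 1.3 mM/130 uM); top library doses 57.5 and 19.1 uM final.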
KDM5B inh: inhibitors of human KDM5B histone demethylase. Q9UGL1. KDM5B demethylase, FDH-coupled NADH fluorescence (FDH is formaldehyde dehydrogenase). Potency, µM (doses to about 57.7 µM), most hits filed as inhibitors. hit rate 2.6% among 220,000. AID 1347165; note: potency is the fitted concentration of half-maximal effect; 0% is about no effect; nearly all actives have a fitted effect of over 70% in size
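Measured: NADH fluorescence change, 30 min, RT. System: KDM5BΔAP 200 nM final, H3K4me3 peptide, α-KG, Fe(II), ascorbate, NAD⁺ plus FDH, pH 7.5 HEPES. Compounds: titrated, 10 min pre-incubation with enzyme.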
* = called active by the depositor; i = inactive; ? = inconclusive; · = not tested or not shown; [ ] = another dose, or the depositor's remark. In the library only some 2.9% were active in any assay of this set; here they are far more common. Unless noted, calls come from the whole dose curve; as a rule, active = well fitted curve in the direction sought with a large enough effect; inconclusive = small, poorly fitted or top-dose-only effect, or another doubt; inactive = no such curve, though single readings can be large; an effect the other way counts as inactive or inconclusive.

SMILES	SNCA expr inhib	SNCA viab count	IP6K1 inh	KDM5B inh
O=C1CC2(CCN(C(=O)c3ccccc3)CC2)Oc2ccccc21	8.1%[87.6 µM]	-0.9%[87.6 µM]	1.5	31.6µM*
Cc1noc2c(-c3cccnc3NC(C)C)cc(-c3ccccc3)nc12	2.5%[87.6 µM]	21.4%[87.6 µM]	-10.2	31.6µM*
O=C(O)COCCN1CCN(C(c2ccccc2)c2ccc(Cl)cc2)CC1 (centres undefined)	-12.2%	-2.8%	9.6	·
CC1=C[C@@H](CN(C)C)[C@H](C(C)C)C[C@H]1Cc1nc2c(C)cccc2[nH]1	-2.8%[87.6 µM]	-19.4%[87.6 µM]	2.4	i
C#CCNC(=O)c1nc(-c2ccccc2OC)c2ccccn12	10.7%	-4.9%	-21.2	100µM*
O=C(Nc1ccc(Cl)cc1Cl)c1cnn2ncccc12	13.9%[87.6 µM]	7.0%[87.6 µM]	0.4	35.5µM*
Cn1c(CNC(=O)CN2C(=O)C3(CCCCC3)C2c2ccccc2)nc2ccccc21 (centres undefined)	3.2%	-0.5%	-3.4	·
COc1ccc(OC)c(-c2cnc3[nH]cc(CC(=O)NCc4cccnc4)c3c2)c1	-20.3%[87.6 µM]	4.4%[87.6 µM]	-15.5	i
O=C(NC(=O)c1ccc(F)cc1)Nc1ccc(-c2cc(C(F)(F)F)nn2-c2ccccc2)cc1	1.6%	1.8%	23.9	?
O=C(Nc1cc(=O)[nH]c2nc(C(F)(F)F)nn12)c1ccc(Cl)cc1Cl	·	·	·	i
COc1ccc(C2(C(=O)N3CCN(c4ccccn4)CC3)CCOCC2)cc1	1.9%	-1.6%	-5.7	79.4µM*
CC(=O)c1ccc(OCc2ccc3c(c2)OCO3)cc1	·	·	·	i
CNC(=O)[C@H]1C[C@]2(CCCCN(CCO)C2=O)N(C(=O)Cc2cccs2)[C@H]1c1ccco1	·	·	-5.5	·
O=C(Nc1cccn2cnnc12)c1ccc(S(=O)(=O)NCCO)cc1	-9.0%	-5.9%	-4.5	28.2µM*
COc1ccccc1Nc1ccnc(N2CCCC(C(=O)NCc3ccc(Cl)cc3)C2)n1 (centres undefined)	?	-8.5%[12.5 µM]	2.5	·
Cc1ccc(-c2ccccc2CN2CCN(C(=O)c3ccc(Cl)nc3)CC2)cc1Cl	3.1%	-6.4%[12.5 µM]	3.2	·
COc1ccc(-c2ccnc3nc(Cc4ccc(F)cc4)nn23)c(F)c1	-13.1%	-5.5%	-11.0	25.1µM*
CCCC(CCC)C(=O)Nc1ccc(OC)cc1	·	·	·	i
CCCCCCCCCCCCCCCCCC(=O)O	-41.0%[25.6 µM]	-2.7%[23.9 µM]	-7.1	·
O=C(c1cncs1)N1CCc2c(cc(-c3cccc(F)c3)c(=O)n2CCN2CCCCC2)C1	38.2%	4.9%	15.5	28.2µM*
COc1ccc(C(=O)N2CCc3nc(-c4ccccc4)nc(-c4ccc(Cl)cc4)c3C2)cc1	-13.4%	-26.9%	-15.1	·
CCCNC(=O)Cc1csc2nc(C)c(-c3cc(C)n(-c4ccc(Cl)c(Cl)c4)n3)c(=O)n12	-24.8%	-4.2%	15.6	28.2µM*
Cn1nc(C2CC2)cc1NC(=O)Cc1ccccc1	8.4%[87.6 µM]	-5.4%[87.6 µM]	4.4	·
CN1C(=O)C(c2ccccc2)CC12CCN(C(=O)C1CCC1)CC2 (centres undefined)	-16.0%	2.4%	-5.1	i
O=C(Nc1cccnc1)c1cnc2c(c1)N(Cc1ccccc1)CCC2	-2.4%[87.6 µM]	2.0%[87.6 µM]	-5.0	35.5µM*
SMILES	SNCA expr inhib	SNCA viab count	IP6K1 inh	KDM5B inh
COc1ccc(CN2Cc3[nH]cnc3C[C@H]2C(=O)NCc2ccccc2)c2ccccc12	-28.8%[87.6 µM]	?	6.9	39.8µM*
CCNc1cc(N2CCC(CCC(=O)Nc3cccc(OC)c3)CC2)ncn1	7.94µM*	0.4%	10.2	i
COCCN1CCCC[C@]2(C[C@H](C(=O)O)[C@H](c3ccco3)N2C(=O)Cc2ccc(F)cc2)C1=O	·	·	0.0	·
O=C(NCCc1ccc(F)cc1)c1nc2cccnc2n(Cc2ccccc2)c1=O	-18.7%	-6.9%	12.9	·
Cc1ccc2cccc(OCCNC(=O)C3NCCc4[nH]cnc43)c2n1 (centres undefined)	18.3%	2.8%	-11.1	14.1µM*
CCNc1cc(N2CCC(CCC(=O)N3CCOCC3)CC2)ncn1	?	-12.3%	13.1	i
CCOc1ccc(C2Cn3nnc(-c4nc(-c5cccc(Cl)c5)no4)c3CO2)cc1 (centres undefined)	-9.0%	-8.0%	-1.5	i
CC(C)c1ccc(-c2nc(C(N)=O)c3c(n2)n(-c2ccc4c(c2)OCO4)c(=O)n3C)cc1	23.4%	6.6%	-1.0	i
CCN(CC)Cc1nnc2cc(-c3nc(-c4ccccc4)no3)ccn12	86.0%	-6.0%	-2.6	20µM*
Cc1nc2cnccn2c1C(=O)NCCc1cccc(F)c1	·	·	-1.9	·
CC(=O)N1CCN(c2nc3c(s2)CC(C(=O)Nc2ccc(F)c(Cl)c2)CC3)CC1 (centres undefined)	?	-15.3%	34.3	i
COc1cc(F)ccc1-c1ccc2c(n1)c(=O)ncn2Cc1ccccc1	-2.0%[87.6 µM]	-7.9%[87.6 µM]	-6.4	35.5µM*
COc1cccc(-c2cc3c(=O)n(CCNC(=O)c4cc(Cl)ccc4F)ccn3n2)c1	28.9%	0.5%	-13.3	25.1µM*
O=C(NCc1cccs1)c1csc(N2CCN(c3ccccc3F)CC2)n1	3.6%	-7.2%	-12.6	i
O=c1c2c(n(Cc3cccnc3)n1CCc1ccccc1)CN(CC1CCOC1)CC2 (centres undefined)	-4.3%[87.6 µM]	2.1%[87.6 µM]	-7.7	35.5µM*
Cc1noc(C)c1-c1cc2c(cc(C)n2CCN(C)C)c(-c2ccc(CO)cc2)n1	10.1%[87.6 µM]	-11.1%[87.6 µM]	21.4	25.1µM*
COc1cccc(-c2ccnc(-c3nnc(C)n3Cc3ccccc3)c2)c1	32.6%[87.6 µM]	-5.2%[87.6 µM]	-6.4	35.5µM*
COCCNc1ccc(-c2noc([C@@H]3CCCN3Cc3cc(OC)c(OC)c(OC)c3)n2)cn1	22.0%	-17.9%	14.0	?
CCOC(=O)[C@@H]1CN(C(=O)Cc2ccc(OC)cc2)[C@H]2c3ccc(OC)cc3O[C@@H]12	·	·	18.7	·
O=C(NC1CC1)c1cnn2ncccc12	-28.3%[87.6 µM]	2.3%[87.6 µM]	3.3	31.6µM*
CCOc1ccc(NC(=O)c2cc3c(N4CCSCC4)nc(C)cn3n2)cc1	24.2%	10.3%	-0.7	3.98µM*
CCOC(=O)C(CC)Oc1ccc2c(=O)c(Oc3cccc(C)c3)c(C(F)(F)F)oc2c1 (centres undefined)	·	·	·	i
CCOc1ccc(C2CC(=O)NC(NC(=O)c3ccc(C)cc3)=N2)cc1 (centres undefined)	-0.3%	1.8%	0.2	i
O=C(COc1ccccc1)N[C@H]1CO[C@H]2[C@@H]1OC[C@@H]2Nc1nccc(-c2cccs2)n1	7.4%	0.3%	-4.7	28.2µM*
COc1ccccc1NC(=O)c1cc(=O)c2cc(C)ccc2o1	·	·	·	i
CC(C)c1ccc(NC(=O)CC2=C3CCCCC3N(C(C)C)C2=O)cc1 (centres undefined)	25.0%	-11.5%	-3.5	·

Screens: PubChem BioAssay, National Center for Advancing Translational Sciences (NCATS)
